Test in all cases: NCI-60 one-dose screen, 48 h (100 = growth as untreated, 0 = no growth, -100 = all killed)
Common to all, as to details: 10 µM unless noted

The test system of assay [1] is SK-MEL-2 melanoma.
In assay [2] the test system is EKVX NSCLC.
Assay [3] deals with SN12C renal.
Assay [4] deals with UO-31 renal.
Assay [5] concerns TK-10 renal.
In assay [6] the test system is ACHN renal.
Assay [7] deals with CAKI-1 renal.
For assay [8], the system named is A498 renal.
Assay [9] deals with CCRF-CEM leukemia.
For assay [10], the system named is SR leukemia.
In assay [11] the test system is RPMI-8226 leukemia.
The subject of assay [12] is OVCAR-8 ovarian.
Assay [13] concerns OVCAR-5 ovarian.
In assay [14] the test system is OVCAR-4 ovarian.
For assay [15], the system named is SK-OV-3 ovarian.
Assay [16] deals with IGROV1 ovarian.
Assay [17] concerns OVCAR-3 ovarian.
The subject of assay [18] is HS 578T breast.
In assay [19] the test system is NCI/ADR-RES ovarian.
The test system of assay [20] is MOLT-4 leukemia.

This is part of a sample that, as a whole, favours compounds with a hit. Of some 83,000 tested, about 20% had one in any assay.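 Testing used 96-well plates and a 48-hour single-concentration exposure. Example: -40 means 40% of the starting cells died.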 Unmarked numbers belong to inactive results. The source made the active and inactive calls. Rule for the calls: active = growth percent below 10; inactive = the rest.

In the case of `CCN(CC)c1ccc(\C=N/N=C(N)/C(N)=N\N=C/c2ccc(N(CC)CC)cc2)cc1`, the growth in [1] was 97.7%; in [2], 104%; in assay [3], 105%; in assay [4], 82.9%; in assay [5] it was 113%; in assay [6], 96.4%. In addition, the growth in assay [7] is 88.9%; in [8], 102%; in assay [9], 89%; in assay [10], 87.6%; in assay [11] it was 99%; in [12], 99%. In addition, the growth was 126% in assay [13]; 110% in [14]; 102% in assay [15]; 105% in assay [16]; 115% in assay [17]; 103% in [18]. In assay [19], the growth was 101%.

With `COC(=O)c1c(C)c2n(c1C)C(=O)C(c1ccccc1)=C2`, the growth in assay [1] was 77.7%; in assay [2], 10.2%; in assay [3], 78.7%; in assay [4] it was 57.9%; in assay [5], 143%; in assay [6] it was 74%. Moreover, the growth in assay [7] is 33.1%; in assay [8] it was 84.2%; in assay [9], 92.8%; in [20], 66.8%; in [11] it was 88.5%; in assay [12], 79.2%. The growth is 68.9% in assay [13]; 71.2% in [14]; 80.8% in [15]; -8.44% (active) in [16]; 104% in assay [17]; 103% in assay [18]. Besides, in assay [19], the growth was 86.8%.

For the molecule `Cc1ccc(C(=O)c2ccc(CC(=O)N/N=C/c3ccccc3O)n2C)cc1`, the growth in assay [1] was 89.6%; in assay [2] it was 82.8%; in [3], 89.8%; in assay [4], 40.6%; in assay [5], 85.1%; in assay [6], 53.2%. Further, the growth in assay [7] is 64.5%; in assay [8], 82%; in assay [9], 54.1%; in [20], 74%; in assay [11] it was 81.4%; in assay [12], 79%. For the same molecule, the growth in [13] is 92%; in assay [14], 60.2%; in assay [15] it was 90.4%; in [16] it was 80.9%; in assay [17], 80.3%; in [18], 104%. Besides, the growth in assay [19] is 69.4%.

Consider `N#CSCC1CC(O)(c2ccccc2)CC(c2ccc(F)cc2)O1` (stereo unspecified), for which the growth in assay [1] was -54.6% (active); in [2], 34.2%; in [3], -61.5% (active); in [4], 33.3%; in assay [5], 59.7%; in [6] it was 9.51% (active). Moreover, the growth is -44.9% (active) in [7]; 33.3% in [8]; 7.42% (active) in [9]; -0.406% (active) in assay [20]; -22.4% (active) in assay [11]; 10.3% in [12]. Further, the growth in assay [13] was 85.6%; in assay [14] it was 26.1%; in assay [15], 52.7%; in assay [16], 51.1%; in [17], -79.3% (active); in assay [18], -22.7% (active). For the same molecule, the growth in [19] is -3.67% (active).

As to `Oc1c(I)cc(I)cc1CNCc1ccccn1`, the growth in [1] was 35.7%; in [2], 25.9%; in assay [3], 38.4%; in assay [4], 5.01% (active); in [5], 23.4%; in assay [6], 24.6%. The growth is 15.4% in assay [7]; 62.4% in assay [8]; 23.6% in assay [9]; 22.1% in [10]; 30.9% in assay [11]; 13.8% in [12]. Further, the growth was 22.8% in assay [14]; 28% in [15]; 24.4% in assay [16]; 20.3% in assay [17]; 57.9% in assay [18]; 10.3% in assay [19].

As for `CC1(C)CC(=O)C2=C(C1)N(c1ccc(OC(F)(F)F)cc1)C(N)=C(C#N)C2c1ccc(Br)cc1F` (stereo unspecified), the growth in assay [1] is 88.6%; in assay [2] it was 82%; in assay [3], 58.7%; in [4] it was 70.3%; in assay [5] it was 119%; in assay [6] it was 41.1%. Moreover, the growth was 31.4% in [8]; 85.6% in [9]; 63% in assay [20]; 76% in [10]; 100% in assay [11]; 35.8% in assay [12]. Further, the growth is 87.2% in [13]; 54.9% in assay [14]; 61.2% in assay [15]; 63.2% in assay [16]; 58% in assay [17]; 23.7% in assay [18]. Also, in [19], the growth is 35.3%.

Consider `Cc1[nH]c(C(=O)Nc2ccccc2OC2CCNCC2)c(Cl)c1Cl`, for which the growth in assay [1] was 24.2%; in [2] it was 43%; in [3], -53.2% (active); in assay [4], -75.8% (active); in assay [5], -3.07% (active); in assay [6], -19.2% (active). The growth was 67.6% in assay [8]; 1.15% (active) in [9]; 4.46% (active) in assay [20]; 10.1% in assay [10]; -45.2% (active) in assay [11]; 1.61% (active) in assay [12]. Moreover, the growth was 68.7% in assay [13]; -72.8% (active) in assay [14]; 109% in assay [15]; 48.4% in [16]; -77.7% (active) in assay [17]; -19.1% (active) in [18]. For the same molecule, the growth in assay [19] is 33.8%.

As for `NC(=O)c1ccc(-c2c3ccccc3cc3c2ccc2ccccc23)cc1`, the growth in [1] is 43.7%; in [2], 67.7%; in [3], 72.9%; in assay [4], 57.5%; in assay [5] it was 70.2%; in assay [6], 57.2%. In addition, the growth was 70% in assay [8]; 37.8% in assay [9]; 40.5% in assay [20]; 15.9% in assay [10]; 49.7% in assay [11]; 77.4% in assay [12]. Further, the growth in [13] was 74.7%; in assay [14] it was 80%; in [15], 69.5%; in [16], 42.6%; in [17] it was 3.85% (active); in assay [18], -12.4% (active). Also, the growth in assay [19] is 16.6%.

Values taken from PubChem BioAssay (NCI).
